# Data reported in PubChem BioAssay AID1159580 (chemical genetic matrix, 2015).
# Screen size: about 5,500 compounds; about 2,000 (36%) were called active. About 18% were inconclusive and are not listed. This is one part of the list. Unmarked numbers belong to inactive results. Cut-off read from the data, not from the text of the source: active = normalized growth mostly below about 0.91 (no sharp cut-off); inconclusive = no clear call, values can overlap the other calls; inactive = mostly above about 0.92.
# Test: chemical genetic growth profiling, strain panel (AID 1159580);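 note: tested at 20 µM; growth read once vehicle control cultures reached saturation at 30 °C; 1 = growth at the plate median or of vehicle wells; lower values mean less growth of the strain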
# Settings: growth OD
compound,measurement,setting,value
O=c1oc2cc(O)ccc2s1,normalized growth,"S. cerevisiae deletion strains, locus YJR043C, strain POL32, stronger effect = lower value",0.962
same,normalized growth,"S. cerevisiae deletion strains, locus YJR075W, strain HOC1, stronger effect = lower value",0.958
same,normalized growth,"S. cerevisiae deletion strains, locus YKL009W, strain mrt4, stronger effect = lower value",0.952
same,normalized growth,"S. cerevisiae deletion strains, locus YKL068W, stronger effect = lower value",0.995
same,normalized growth,"S. cerevisiae deletion strains, locus YKL085W, strain MDH1 (second series), stronger effect = lower value",0.975
same,normalized growth,"S. cerevisiae deletion strains, locus YKL085W, strain MDH1, stronger effect = lower value",0.975
same,normalized growth,"S. cerevisiae deletion strains, locus YKL160W, strain elf1, stronger effect = lower value",0.99
same,normalized growth,"S. cerevisiae deletion strains, locus YKL190W, strain CNB1, stronger effect = lower value",1
same,normalized growth,"S. cerevisiae deletion strains, locus YKR001C, strain vps1, stronger effect = lower value",0.894 (active)
same,normalized growth,"S. cerevisiae deletion strains, locus YKR026C, strain gcn3, stronger effect = lower value",1.01
same,normalized growth,"S. cerevisiae deletion strains, locus YKR091W, strain srl3, stronger effect = lower value",1.01
same,normalized growth,"S. cerevisiae deletion strains, locus YLL001W, strain dnm1, stronger effect = lower value",0.974
same,normalized growth,"S. cerevisiae deletion strains, locus YLL026W, stronger effect = lower value",0.99
same,normalized growth,"S. cerevisiae deletion strains, locus YLL041C, strain sdh2, stronger effect = lower value",1.02
same,normalized growth,"S. cerevisiae deletion strains, locus YLR027C, strain aat2, stronger effect = lower value",0.983
same,normalized growth,"S. cerevisiae deletion strains, locus YLR039C, strain RIC1, stronger effect = lower value",0.909
same,normalized growth,"S. cerevisiae deletion strains, locus YLR058C, strain SHM2, stronger effect = lower value",0.983
same,normalized growth,"S. cerevisiae deletion strains, locus YLR102C, strain apc9, stronger effect = lower value",0.963
same,normalized growth,"S. cerevisiae deletion strains, locus YLR221C, strain rsa3, stronger effect = lower value",0.971
same,normalized growth,"S. cerevisiae deletion strains, locus YLR258W, strain gsy2, stronger effect = lower value",1
same,normalized growth,"S. cerevisiae deletion strains, locus YLR262C, strain YPT6 (second series), stronger effect = lower value",0.965
same,normalized growth,"S. cerevisiae deletion strains, locus YLR262C, strain YPT6, stronger effect = lower value",0.981
same,normalized growth,"S. cerevisiae deletion strains, locus YLR268W, strain sec22, stronger effect = lower value",0.903
same,normalized growth,"S. cerevisiae deletion strains, locus YLR320W, strain mms22, stronger effect = lower value",0.962
same,normalized growth,"S. cerevisiae deletion strains, locus YLR330W, strain CHS5, stronger effect = lower value",0.982
same,normalized growth,"S. cerevisiae deletion strains, locus YLR342W, strain FKS1 (second series), stronger effect = lower value",0.956
same,normalized growth,"S. cerevisiae deletion strains, locus YLR342W, strain FKS1, stronger effect = lower value",1
same,normalized growth,"S. cerevisiae deletion strains, locus YLR357W, strain rsc2, stronger effect = lower value",0.995
same,normalized growth,"S. cerevisiae deletion strains, locus YLR370C, strain arc18, stronger effect = lower value",0.999
same,normalized growth,"S. cerevisiae deletion strains, locus YLR371W, strain rom2, stronger effect = lower value",0.965
same,normalized growth,"S. cerevisiae deletion strains, locus YLR384C, strain iki3, stronger effect = lower value",1.02
same,normalized growth,"S. cerevisiae deletion strains, locus YLR418C, strain cdc73, stronger effect = lower value",0.929
same,normalized growth,"S. cerevisiae deletion strains, locus YML016C, strain PPZ1, stronger effect = lower value",0.98
same,normalized growth,"S. cerevisiae deletion strains, locus YML032C, strain rad52, stronger effect = lower value",0.858 (active)
same,normalized growth,"S. cerevisiae deletion strains, locus YML120C, strain ndi1, stronger effect = lower value",0.994
same,normalized growth,"S. cerevisiae deletion strains, locus YML124C, strain tub3, stronger effect = lower value",0.962
same,normalized growth,"S. cerevisiae deletion strains, locus YMR058W, strain fet3, stronger effect = lower value",0.967
same,normalized growth,"S. cerevisiae deletion strains, locus YMR078C, strain ctf18, stronger effect = lower value",0.95
same,normalized growth,"S. cerevisiae deletion strains, locus YMR125W, strain sto1, stronger effect = lower value",1.12 [resistant] (active)
same,normalized growth,"S. cerevisiae deletion strains, locus YMR129W, stronger effect = lower value",1
same,normalized growth,"S. cerevisiae deletion strains, locus YMR205C, strain PFK2, stronger effect = lower value",0.969
same,normalized growth,"S. cerevisiae deletion strains, locus YMR223W, strain ubp8, stronger effect = lower value",0.96
same,normalized growth,"S. cerevisiae deletion strains, locus YMR231W, strain pep5, stronger effect = lower value",1.03
same,normalized growth,"S. cerevisiae deletion strains, locus YMR263W, strain SAP30, stronger effect = lower value",0.956
same,normalized growth,"S. cerevisiae deletion strains, locus YMR307W, strain GAS1, stronger effect = lower value",0.946
same,normalized growth,"S. cerevisiae deletion strains, locus YNL067W, strain RPL9B, stronger effect = lower value",0.926
same,normalized growth,"S. cerevisiae deletion strains, locus YNL071W, strain lat1, stronger effect = lower value",1.01
same,normalized growth,"S. cerevisiae deletion strains, locus YNL128W, strain TEP1, stronger effect = lower value",0.962
same,normalized growth,"S. cerevisiae deletion strains, locus YNL153C, strain GIM3, stronger effect = lower value",0.948
same,normalized growth,"S. cerevisiae deletion strains, locus YNL209W, strain ssb2, stronger effect = lower value",1
same,normalized growth,"S. cerevisiae deletion strains, locus YNL233W, strain BNI4, stronger effect = lower value",0.955
same,normalized growth,"S. cerevisiae deletion strains, locus YNL248C, strain rpa49, stronger effect = lower value",1.04
same,normalized growth,"S. cerevisiae deletion strains, locus YNL250W, strain rad50, stronger effect = lower value",0.941
same,normalized growth,"S. cerevisiae deletion strains, locus YNL271C, strain bni1, stronger effect = lower value",0.939
same,normalized growth,"S. cerevisiae deletion strains, locus YNL298W, strain CLA4, stronger effect = lower value",0.917
same,normalized growth,"S. cerevisiae deletion strains, locus YNL307C, strain MCK1, stronger effect = lower value",0.959
same,normalized growth,"S. cerevisiae deletion strains, locus YNL322C, strain KRE1 (second series), stronger effect = lower value",1.01
same,normalized growth,"S. cerevisiae deletion strains, locus YNL322C, strain KRE1, stronger effect = lower value",0.99
same,normalized growth,"S. cerevisiae deletion strains, locus YNR049C, strain mso1, stronger effect = lower value",0.999
same,normalized growth,"S. cerevisiae deletion strains, locus YNR052C, strain pop2, stronger effect = lower value",0.966
same,normalized growth,"S. cerevisiae deletion strains, locus YOL006C, strain TOP1, stronger effect = lower value",0.908
same,normalized growth,"S. cerevisiae deletion strains, locus YOL012C, strain htz1",1.09
same,normalized growth,"S. cerevisiae deletion strains, locus YOL147C, strain pex11, stronger effect = lower value",0.964
same,normalized growth,"S. cerevisiae deletion strains, locus YOR001W, strain rrp6, stronger effect = lower value",0.994
same,normalized growth,"S. cerevisiae deletion strains, locus YOR061W, strain CKA2, stronger effect = lower value",0.984
same,normalized growth,"S. cerevisiae deletion strains, locus YOR069W, strain VPS5, stronger effect = lower value",0.984
same,normalized growth,"S. cerevisiae deletion strains, locus YOR070C, strain gyp1, stronger effect = lower value",1.01
same,normalized growth,"S. cerevisiae deletion strains, locus YOR080W, strain dia2, stronger effect = lower value",1.02
same,normalized growth,"S. cerevisiae deletion strains, locus YOR083W, strain WHI5, stronger effect = lower value",0.931
same,normalized growth,"S. cerevisiae deletion strains, locus YOR106W, strain vam3, stronger effect = lower value",0.972
same,normalized growth,"S. cerevisiae deletion strains, locus YOR136W, strain idh2, stronger effect = lower value",0.972
same,normalized growth,"S. cerevisiae deletion strains, locus YOR144C, strain elg1, stronger effect = lower value",0.966
same,normalized growth,"S. cerevisiae deletion strains, locus YOR184W, strain ser1, stronger effect = lower value",0.91
same,normalized growth,"S. cerevisiae deletion strains, locus YOR265W, strain rbl2, stronger effect = lower value",0.994
same,normalized growth,"S. cerevisiae deletion strains, locus YOR270C, strain vph1, stronger effect = lower value",0.943
same,normalized growth,"S. cerevisiae deletion strains, locus YOR290C, strain snf2, stronger effect = lower value",0.992
same,normalized growth,"S. cerevisiae deletion strains, locus YOR316C, strain cot1, stronger effect = lower value",0.968
same,normalized growth,"S. cerevisiae deletion strains, locus YPL051W, strain arl3, stronger effect = lower value",0.999
same,normalized growth,"S. cerevisiae deletion strains, locus YPL055C, strain LGE1, stronger effect = lower value",1
same,normalized growth,"S. cerevisiae deletion strains, locus YPL078C, strain atp4, stronger effect = lower value",0.987
same,normalized growth,"S. cerevisiae deletion strains, locus YPL106C, strain sse1, stronger effect = lower value",1.02
same,normalized growth,"S. cerevisiae deletion strains, locus YPL240C, strain hsp82, stronger effect = lower value",1.02
same,normalized growth,"S. cerevisiae deletion strains, locus YPL241C, strain CIN2, stronger effect = lower value",0.989
same,normalized growth,"S. cerevisiae deletion strains, locus YPR119W, strain clb2, stronger effect = lower value",0.967
same,normalized growth,"S. cerevisiae deletion strains, locus YPR141C, strain kar3, stronger effect = lower value",0.933
same,normalized growth,"S. cerevisiae deletion strains, locus YPR163C, strain tif3, stronger effect = lower value",0.965
same,normalized growth,"S. cerevisiae deletion strains, locus YPR167C, strain met16, stronger effect = lower value",0.965
same,normalized growth,"S. cerevisiae deletion strains, strain wtn01, stronger effect = lower value",0.876 (active)
same,normalized growth,"S. cerevisiae strains, strain wild type, stronger effect = lower value",0.978
